Measured values taken from PubChem BioAssay (Tox21).
Values without a mark were called inactive. A call without a number means that no potency is given here. Calls of active or inactive are those of the source. The call rests on the fitted dose curve; in most records, active means well fitted activation curve with a large enough effect in the repeat runs; inconclusive means weak or mixed curves; inactive means flat fitted curve, though single readings scatter.

experiment: A CellTox Green Cytotoxicity Assay to monitor cytotoxicity in HepG2 cells - 0 hour (AID 1224882); conditions: CellTox Green fluorescence; series mostly up to 76.8 µM; further: nearly all actives have a fitted effect of over 35% in size
Description: National Center for Advancing Translational Sciences [NCATS]
NIH Chemical Genomics Center [NCGC]
U.S. Environmental Protection Agency [EPA]
National Institutes of Environmental Health Sciences [NIEHS]
National Toxicology Program [NTP]
Cell-based models are critical for drug discovery. Determining the natural cytotoxic effects resulting from test compounds is an essential research activity. A CellTox Green Cytotoxicity Assay to monitor cytotoxicity in real time of continues cell culture during 40 hours of the compound treatment was used to screen Tox21 10K library compounds in HepG2 cells. CellTox Green Cytotoxicity Assay is a nonlytic, homogeneous, biofluorescent method to measure cytotoxicity in cell culture after experimental manipulation. The assay system uses a proprietary asymmetric cyanine dye that is excluded from viable cells but preferentially stains the dead cell's DNA. […] Viable cells produce no appreciable increases in fluorescence. Therefore, the fluorescence signal produced by the binding interaction with dead cell DNA is proportional to cytotoxicity.
The mixture of HepG2 cell suspension and reagents were dispensed at 600cells/6 ul/well in 1536-well tissue culture treated black solid bottom plates using a Multidrop dispenser. After the assay plates were incubated at a 37 C/5% CO2 incubator for 5 hours, 23 nL of compounds dissolved in DMSO, positive and negative controls was transferred to the assay plate by a pintool work station. The plates were incubated at 37 C for 40 hours. The fluorescence intensity were measured at 0h, 8h, 16h, 24h, 32h and 40h time points using ViewLux plate reader during compound treatment.

Row | SMILES | Potency | cytotoxicity
1 | [Cl][Dy]([Cl])[Cl] | inactive | 
2 | COc1ccc(OC)c(N=Nc2c(O)ccc3ccccc23)c1 | inactive | 
3 | O=C1OC(=O)c2cc(-c3ccc4c(c3)C(=O)OC4=O)ccc21 | inactive | 
4 | CCN(CC)c1ccc(C=O)c(O)c1 | inactive | 
5 | O=C1CCCCCCCCCCCCCC1 | inactive | 
6 | CO[Si](OC)(c1ccccc1)c1ccccc1 | inactive | 
7 | NC(=O)C1CO1 (stereo not given) | inactive | 
8 | O=C(NCc1ncc(C(F)(F)F)cc1Cl)c1c(Cl)cccc1Cl | inactive | 
9 | CCN(CC)c1ccc(C=O)cc1 | inactive | 
10 | c1ccc2cc3c4ccccc4c4ccccc4c3cc2c1 | inactive | 
11 | CCCCCCCCCCCCCCCCCCNC(=O)OC1CCN(C(=O)OC[C@H](COC(=O)N(Cc2cccc[n+]2CC)C(=O)c2ccccc2OC)OC)CC1 | inactive | 
12 | CC(=O)Nc1ccc(N=Nc2cc(C)ccc2O)cc1 | inactive | 
13 | CC(c1cc(C(C)(C)C)cc(C(C)(C)C)c1O)c1cc(C(C)(C)C)cc(C(C)(C)C)c1O | inactive | 
14 | CC(C)(C)C1=CC(=O)C(C(C)(C)C)=CC1=O | inactive | 
15 | CC1=C(/C=C/C(C)=C/C=C/C(C)=C\C(=O)O)C(C)(C)CCC1 | inactive | 
16 | CC(C)=CCC[C@H](C)CC=O | inactive | 
17 | NC(=O)c1ccccc1Cl | inactive | 
18 | C/C=C/C(=O)C1=C(C)C=CCC1(C)C | inactive | 
19 | c1ccc2c(c1)-c1ccc3ccc4cccc5cc-2c1c3c45 | inactive | 
20 | ClC(c1ccccc1)(c1ccccc1)c1ccccc1 | inactive | 

Row | SMILES | Potency | cytotoxicity
21 | CC(C)(C)c1cc(CCC(=O)OCCSCCOC(=O)CCc2cc(C(C)(C)C)c(O)c(C(C)(C)C)c2)cc(C(C)(C)C)c1O | inactive | 
22 | CC(O)(c1ccc(Cl)cc1)c1ccc(Cl)cc1 | inactive | 
23 | CCOC(=O)OC(=O)OCC | inactive | 
24 | Cc1cc(Br)ccc1NC(=O)CCl | inactive | 
25 | O=c1[nH]cccc1O | inactive | 
26 | Nc1cc([N+](=O)[O-])cc(Cl)c1O | inactive | 
27 | O=C1OCc2ccccc21 | inactive | 
28 | CCCOC(=O)c1ccc(O)cc1 | inactive | 
29 | O=C(Cl)c1ccc(Cl)cc1Cl | inactive | 
30 | Cn1c(=O)[nH]c2ncn(C)c2c1=O | inactive | 
31 | O[Si](c1ccccc1)(c1ccccc1)c1ccccc1 | inactive | 
32 | Cc1ccc(Cl)c(N)c1Cl | inactive | 
33 | O=C(CCN1CCC(c2ccccc2)C1)c1ccc2c(c1)OCCO2 (stereo not given) | inactive | 
34 | COc1cc2ncnc(Nc3cccc(Cl)c3)c2cc1OC |  | -14.6% [at 15.8 µM]
35 | CCCCC/C=C\C=C\C(=O)OCC | inactive | 
36 | CCC(O)CO (stereo not given) | inactive | 
37 | Oc1cccc2c(O)cccc12 | inactive | 
38 | O=C(c1ccccc1)c1ccc(Cl)cc1 | inactive | 
39 | Nc1ccc(Oc2cccc(Oc3ccc(N)cc3)c2)cc1 | inactive | 
40 | CC(C)(C)c1ccc(OC2CCCCC2O)cc1 (stereo not given) | inactive | 
